The list is not random: actives were taken first. Their share in the collection is about 11%.
PNC assembly inh: inhibitors of perinucleolar compartment assembly | PC3M PTB-GFP, PNC prevalence imaging, 16 h; hits give low values | activity change (PNC), negative = inhibition, % at 10 µM | actives 3.1% (n = 140,000);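 active means readout at or below -70, meaning at least 70% loss of cells showing the perinucleolar compartment, a nuclear body marking cancer cells; inconclusive means readout between -30 and a set limit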;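 further: plate controls were DMSO wells for no effect and camptothecin positive control wells for full effect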
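Read-out is percentage of cells bearing a perinucleolar compartment, from automated 20x imaging of fixed, Hoechst-stained PC3M PTB-GFP cells. Cells were seeded 4 h, then exposed 16 h to compound (23 nl of library stock) in duplicate plates.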
HPGD block: inhibitors of human 15-hydroxyprostaglandin dehydrogenase (HPGD). P15428. purified HPGD, NADH fluorescence kinetic, PGE2 substrate. Potency, µM, for inactives: at the top dose activity change, negative = inhibition, most hits filed as inhibitors. actives 4.3% (n = 150,000). AID 894; further: potency means the concentration at half of the fitted maximal effect
Target sequence (P15428 whole entry, looked up): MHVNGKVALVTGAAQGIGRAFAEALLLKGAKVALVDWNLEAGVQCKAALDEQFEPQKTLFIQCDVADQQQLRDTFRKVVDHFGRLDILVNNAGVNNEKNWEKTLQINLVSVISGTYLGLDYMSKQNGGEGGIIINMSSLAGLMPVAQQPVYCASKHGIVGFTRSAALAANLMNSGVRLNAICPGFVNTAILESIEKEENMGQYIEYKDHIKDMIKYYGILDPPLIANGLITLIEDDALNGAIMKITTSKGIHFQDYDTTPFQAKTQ
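20 nM HPGD preincubated 15 min at room temperature with compound in 50 mM Tris-HCl pH 8, 0.01% Tween 20. Started with 1 mM NAD+ and 30 uM prostaglandin E2; NADH fluorescence (360/450 nm) read 5 times over 30-s intervals, last minus first.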
ALDH1A1 inh: blocks purified human ALDH1A1 activity | Purified ALDH1A1, NADH fluorescence, propionaldehyde substrate | P00352 | actives 7.3% (n = 220,000) | AID 1030 | Potency, µM (doses to about 75.3 µM), inactives show at the highest dose activity, negative = inhibition, most hits filed as inhibitors;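 further: potency means the concentration at half of the fitted maximal effect; plate controls were no enzyme wells and a reference inhibitor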
The depositor's hits bear a star; ? = inconclusive; / = not tested or not shown; [ ] = dose if it differs, or a comment. Unless noted, the call rests on the fitted dose curve; in most records, active means well fitted inhibition curve with a large enough effect (not every such curve was filed as active); inconclusive means small, poorly fitted or top-dose-only effect, or another doubt; inactive means no such curve, though single readings can be large or run the other way. Unless noted, on the % scale 0 is the no-effect control and ±100 the full control effect.

SMILES	PNC assembly inh	HPGD block	ALDH1A1 inh
Fc1ccc(Oc2nccc(-c3ccc(Cl)cc3)n2)cc1	?	-13.1%	2.8%
Cc1nc(OCC(=O)c2ccc(Cl)cc2)c(C#N)c2c1COC(C)(C)C2	1.3	-12.6%	?
CCC(CC)C(=O)c1c[nH]c(C(=O)NCCCN2CCOCC2)c1	80.6	0.3%	3.3%
CNCc1nc2ccccc2[nH]1	/	/	0.7%
Cc1c(NC(=O)CCCCCN2C(=O)C3C4C=CC(C4)C3C2=O)c(=O)n(-c2ccccc2)n1C (stereo unspecified)	-5.4	-11.9%	-11.1%
CC1CCCCN1C(=O)c1ccc(COc2ccc([N+](=O)[O-])cc2)o1 (stereo unspecified)	?	22.4µM*	14.1µM*
O=c1c2cn[nH]c2[nH]c(=S)n1-c1ccccc1F	-2.3	-2.6%	-15.6%
Cc1ccccc1N=C1NC(=O)CS1	-4.8	-6.0%	4.4%
Nc1nnc(SCCCC(=O)c2ccccc2)s1	-2.0	-3.0%	19.4%
CCN(CC)c1ccc(N2C(=O)/C(=C/c3cccnc3)SC2=S)cc1	81.5	-6.2%	0.5%
CN1CCN(C(=O)CN(Cc2ccc(Cl)cc2)S(C)(=O)=O)CC1	?	-6.3%	9.8%
CC(C)CCn1c(SCc2ccc(Cl)cc2)nc2c1c(=O)[nH]c(=O)n2C	-6.3	25.1µM*	11.2µM*
O=C(N/N=C/c1ccc(OCC(=O)N2CCOCC2)cc1)c1ccccc1Cl	/	/	0.3%
Cc1ccc(CNC(=O)Cc2cccs2)cc1	-2.7	15.8µM*	5.2%
COCCNC(=O)/C(C#N)=C/c1ccc(-c2ccc(OC)cc2[N+](=O)[O-])o1	45.2	-9.6%	9.9%
CC1=C2[C@H](/C=C(\C)C(=O)O)CC[C@@H](C)[C@H]2CC1	/	-4.7%	17.8µM*
Fc1ccc(-c2nn3c(C4COc5ccccc5O4)nnc3s2)cc1 (stereo unspecified)	26.8	28.2µM*	31.6µM*
O=C(O)c1cc(-c2ccccc2)n[nH]1	3.2	-16.6%	-2.0%
Cc1[nH]n(-c2ccc(Cl)cc2)c(=O)c1C(=O)c1ccccc1	/	/	-4.8%
COc1cccc2c1C(=N)c1c(O)c3c(c(O)c1C2=O)C[C@](O)(C(C)=O)C[C@@H]3O[C@H]1C[C@H](N)[C@@H](O)[C@H](C)O1	/	-6.6%	-13.6%[13.5 µM]
CCn1ncc(/C=N/NC(=O)c2cc(Cl)ccc2OC)c1C	1.8	-6.0%	10.0%
O=C(N1CCCCC1)N1CCN(S(=O)(=O)c2ccc(Cl)cc2)CC1	/	/	2.0%
Cn1c(SCC(=O)N/N=C/C=C/c2ccccc2[N+](=O)[O-])nc2ccccc21	12.6	-5.4%	?
Cc1ccc(C(=O)c2c(NC(=O)CSc3nnc(N)s3)sc3c2CCCC3)cc1	28.5	?	-2.8%
NC1=CC(=O)c2cccc3cccc1c23	104.2	-14.5%	1µM*
SMILES	PNC assembly inh	HPGD block	ALDH1A1 inh
CCNc1nc(NC(C)(C)C)nc(N(C#N)CC)n1	?	-4.1%	?
O=C(c1cc(C(F)(F)F)cc(C(F)(F)F)c1)N1CCC2(CC1)CN(Cc1ccccc1)C2	/	-0.2%	-5.3%
c1nnn(C23CC4CC(CC(C4)C2)C3)n1	4.3	-4.6%	12.3%
N[C@@H](COP(=O)(O)O)C(=O)O	/	-8.3%	3.9%
CC(C)c1ccc(NC(=O)Cn2cccc2C2=NC(c3ccccc3)CO2)cc1 (stereo unspecified)	?	-11.7%	?
COc1ccc2c(CC(=O)Nc3ccc(OC)c(NS(=O)(=O)c4ccc(F)cc4)c3)coc2c1	-126.8*	-16.2%	?
Cc1cn(CC[C@H](N)C(=O)O)c(=O)[nH]c1=O	/	-3.7%	-6.6%[13.5 µM]
COc1cccc(C2/C(=C(\O)c3c(C)nc4c(C)cccn34)C(=O)C(=O)N2CCCN(C)C)c1 (stereo unspecified)	-6.3	-10.0%	-3.7%
CCOCCCNC(=O)/C(C#N)=C/c1cc(C)c(O)c(C)c1	/	/	10µM*
Cc1occc1C(=O)N1CCN(S(C)(=O)=O)CC1	-5.5	3.6%	20µM*
Cc1ccc2c(CSc3nnc(N)s3)cc(=O)oc2c1	18.8	20µM*	22.4µM*
CCCOc1ccccc1N1C(=O)CC(N2CCOCC2)C1=O (stereo unspecified)	-25.8	-12.4%	5.2%
O=C(O)C1Cc2ccccc2CN1C(=O)c1ccccc1 (stereo unspecified)	-96.9*	-4.8%	13.9%
COc1ccc(S(=O)(=O)Nc2cc(C)ccc2OC)cc1C	10.6	-3.7%	-5.9%
CC(C)(C)c1ccc(/C=C/C(=O)N2CCOCC2)cc1	177.3	25.1µM*	?
O=C(O)C1OC(Oc2c(-c3ccc(O)c(O)c3)oc3cc(O)cc(O)c3c2=O)C(O)C(O)C1O (stereo unspecified)	12.8	-14.7%	?
COc1ccc(NS(=O)(=O)c2ccc(NC(=O)c3ccc(N(C)S(C)(=O)=O)cc3)cc2)c(OC)c1	11.0	-0.2%	-2.4%
CCOC(=O)C1CCN(S(=O)(=O)c2ccc(Cl)cc2OC)CC1	-27.7	-4.6%	-9.2%
